Results on eight compounds are retold here after paper PMC11062922 (Nature Chemical Biology, 2023).

SMILES strings stand for the structures. Like-named read-outs stand apart in the source and are kept apart here.

What all share (set-up): species or system human, MV4-11 + K-562 + COLO205 + SK-N-BE2 + OVCAR-8
For one experiment, the system named is CDC42. The conditions noted are these: read-out: apparent Kd, compound concentrations: 100 nM and 1000 nM (sheet 'Samples'), n = 1.
The test system of the next experiment is CDKL5. The conditions noted are these: read-out: apparent Kd; compound concentrations: 100 nM and 1000 nM (sheet 'Samples'), CATDS: 0.51116349982272002; n = 1.
A further experiment relates to CDC42BPG. Particulars: read-out: apparent Kd, n = 1.
A further experiment relates to FLT4. The conditions noted are these: read-out: apparent Kd, n = 1.
Another experiment deals with MAP3K1. Particulars: read-out: apparent Kd; compound concentrations:100 nM and 1000 nM (sheet 'Samples'); n = 1.
In another experiment the test system is MAP4K5. Particulars: read-out: apparent Kd; compound concentrations:100 nM and 1000 nM (sheet 'Samples'); n = 1.
The subject of a further experiment is STK10. The conditions noted are these: read-out: apparent Kd; compound concentrations:100 nM and 1000 nM (sheet 'Samples'); n = 1.
Another experiment concerns MYLK3. Particulars: read-out: apparent Kd; compound concentrations: 100 nM and 1000 nM (sheet 'Samples'), CATDS: 0.26108904226554702; n = 1.
In the next experiment the test system is NLK. The conditions noted are these: read-out: apparent Kd; compound concentrations: 100 nM and 1000 nM (sheet 'Samples'), CATDS: 0.267890772302949; n = 1.
The next experiment deals with TNIK. The conditions noted are these: read-out: apparent Kd; compound concentrations: 100 nM and 1000 nM (sheet 'Samples'), CATDS: 0.264395551516103; n = 1.
In a further experiment the test system is CAMK2B. Particulars: read-out: apparent Kd, n = 1.
The next experiment concerns FLT3. Particulars: read-out: apparent Kd; compound concentrations: 100 nM and 1000 nM (sheet 'Samples'), CATDS: 7.5963882735203103E-2; n = 1.
The subject of the next experiment is FYN. Particulars: read-out: apparent Kd; compound concentrations: 100 nM and 1000 nM (sheet 'Samples'), CATDS: 6.1091429900981202E-2; n = 1.
The next experiment concerns HCK. The conditions noted are these: read-out: apparent Kd; compound concentrations: 100 nM and 1000 nM (sheet 'Samples'), CATDS: 0.204546800943642; n = 1.
The next experiment deals with LCK. The conditions noted are these: read-out: apparent Kd; compound concentrations: 100 nM and 1000 nM (sheet 'Samples'), CATDS: 6.2891353750110596E-2; n = 1.
A further experiment relates to LYN. Particulars: read-out: apparent Kd; compound concentrations: 100 nM and 1000 nM (sheet 'Samples'), CATDS: 6.1198388947790797E-2; n = 1.
The next experiment concerns MAP2K5. The conditions noted are these: read-out: apparent Kd; compound concentrations: 100 nM and 1000 nM (sheet 'Samples'), CATDS: 0.12646942491879101; n = 1.
A further experiment has as its system MAPK14. The conditions noted are these: read-out: apparent Kd, compound concentrations: 100 nM and 1000 nM (sheet 'Samples'), n = 1.
In the next experiment the test system is PTK6. The conditions noted are these: read-out: apparent Kd; compound concentrations: 100 nM and 1000 nM (sheet 'Samples'), CATDS: 6.47566338134071E-2; n = 1.
The test system of another experiment is RIPK2. The conditions noted are these: read-out: apparent Kd, n = 1.
In the next experiment the test system is RIPK3. The conditions noted are these: read-out: apparent Kd; compound concentrations: 100 nM and 1000 nM (sheet 'Samples'), CATDS: 6.7046149691073503E-2; n = 1.
A further experiment relates to SRC. The conditions noted are these: read-out: apparent Kd; compound concentrations: 100 nM and 1000 nM (sheet 'Samples'), CATDS: 7.0333029214927095E-2; n = 1.
The next experiment concerns YES1. Particulars: read-out: apparent Kd; compound concentrations: 100 nM and 1000 nM (sheet 'Samples'), CATDS: 8.7589956864903007E-2; n = 1.
A further experiment concerns MAPK11. Particulars: read-out: apparent Kd; compound concentrations: 100 nM and 1000 nM (sheet 'Samples'), CATDS: 0.59050582210334401; n = 1.
A further experiment concerns MAPKAPK2. Particulars: read-out: apparent Kd; compound concentrations: 100 nM and 1000 nM (sheet 'Samples'), CATDS: 0.33085096444850498; n = 1.
Another experiment deals with CDC7. Particulars: read-out: apparent Kd; compound concentrations:100 nM and 1000 nM (sheet 'Samples'); n = 1.
The test system of a further experiment is FN3K. Particulars: read-out: apparent Kd; compound concentrations:100 nM and 1000 nM (sheet 'Samples'); n = 1.
For a further experiment, the system named is GAK. The conditions noted are these: read-out: apparent Kd; compound concentrations:100 nM and 1000 nM (sheet 'Samples'); n = 1.
Another experiment has as its system ICK. Particulars: read-out: apparent Kd; compound concentrations:100 nM and 1000 nM (sheet 'Samples'); n = 1.
Another experiment deals with MAPK10. The conditions noted are these: read-out: apparent Kd; compound concentrations:100 nM and 1000 nM (sheet 'Samples'); n = 1.
Another experiment deals with PLK1. Particulars: read-out: apparent Kd; compound concentrations: 100 nM and 1000 nM (sheet 'Samples'), CATDS: 0.18184890704530299; n = 1.
Where [1] appears, read: compound concentrations:100 nM and 1000 nM (sheet 'Samples').

On to `COc1ccc(Nc2nccc(N3CCC(NC(=O)Nc4cccc(C(C)=O)c4)C3)n2)cc1` (stereo not shown) [GSK1379731A], for which the values for the potency estimated from few doses in the experiment with CDC42 (CATDS: 0.48931368679936299) and with CDKL5 were 1.58 µM and 1.45 µM, respectively.
`COc1cc2ncn(-c3cc(O[C@@H](C)c4ccccc4Cl)c(C(N)=O)s3)c2cc1OC` [GSK237700A]: the potency estimated from few doses with CDC42BPG (setting [1]) is 2.14 µM; in the experiment on FLT4 (setting [1]) it was 1.53 µM; with MAP3K1, 1.5 µM; in the experiment with MAP4K5, 2.08 µM; in the experiment with STK10, 1.82 µM.
Take `O=C(Nc1n[nH]c2cc(-c3ccccc3)ccc12)C1CC1` [SB-732941]: the potency estimated from few doses in the experiment with CDC42BPG (compound concentrations: 100 nM and 1000 nM (sheet 'Samples'), CATDS: 0.214831425335373) was 2.21 µM; in the experiment with MYLK3 it was 1.45 µM; in the experiment with NLK, 1.38 µM; in the experiment on TNIK it was 1.42 µM.
With `c1ccc(Oc2ccc(Nc3ccnc4cc(-c5ccc(CNCCN6CCOCC6)o5)ccc34)cc2)nc1` [GW567145X], the potency estimated from few doses was 0.448 µM in the experiment with CAMK2B (compound concentrations: 100 nM and 1000 nM (sheet 'Samples'), CATDS: 8.8630985713884503E-2); 0.62 µM in the experiment on FLT3; 1.08 µM in the experiment with FYN; 0.118 µM with HCK; 0.994 µM in the experiment with LCK; 1.08 µM in the experiment with LYN. The potency estimated from few doses was 0.239 µM in the experiment with MAP2K5; 1.55 µM in the experiment on MAPK14 (CATDS: 5.4651958851346001E-2); 0.917 µM in the experiment with PTK6; 0.288 µM in the experiment with RIPK2 (compound concentrations: 100 nM and 1000 nM (sheet 'Samples'), CATDS: 0.112898428987699); 0.837 µM with RIPK3; 0.742 µM in the experiment on SRC. In the experiment on YES1, the potency estimated from few doses is 0.459 µM.
Take `COC(=O)c1cccc(NC(=O)NCCNc2ccnc(Nc3ccc(F)cc3)n2)c1` [GSK1379883A]: the potency estimated from few doses in the experiment with CDC42 (CATDS: 1) is 1.56 µM.
As for `Nc1c(C(=O)c2cccc(-c3ccc[n+]([O-])c3)c2)cnn1-c1ccc(F)cc1F` [RO1166259-000], the potency estimated from few doses with CDC42BPG (compound concentrations: 100 nM and 1000 nM (sheet 'Samples'), CATDS: 0.14684216194917399) is 1.41 µM; in the experiment on MAPK11, 0.0102 µM; in the experiment on MAPK14 (CATDS: 0.223513912329704), 0.1 µM; in the experiment on MAPKAPK2 it was 0.0312 µM.
As for `COc1cc2ncnc(Nc3cccc(Br)c3)c2cc1OC.Cl` [GI230329A], the potency estimated from few doses with CAMK2B (setting [1]) is 0.405 µM; in the experiment with CDC7, 2.06 µM; in the experiment on FN3K it was 2.15 µM; in the experiment on GAK, 0.319 µM; with ICK, 1.37 µM; with MAPK10 it was 0.956 µM. Further, in the experiment with RIPK2 (setting [1]), the potency estimated from few doses is 1.14 µM.
For `COc1cc2nccc(Nc3ccc(OCc4ccc(NC(C)=O)cc4)cc3)c2cc1OC.Cl` [GW440135A], the potency estimated from few doses in the experiment on CDC42BPG (compound concentrations: 100 nM and 1000 nM (sheet 'Samples'), CATDS: 0.22924434609497199) is 1.07 µM; in the experiment on FLT4 (compound concentrations: 100 nM and 1000 nM (sheet 'Samples'), CATDS: 0.57222186491760196), 0.185 µM; in the experiment with PLK1 it was 2.13 µM; with RIPK2 (compound concentrations: 100 nM and 1000 nM (sheet 'Samples'), CATDS: 0.227728306624736), 1.09 µM.
